Compound activity: PubChem BioAssay, Bradner/Qi Labs at DFCI
The sample as a whole holds a higher share of hits than the screen did.
CBX7 inh – CBX7 inhibition, primary AlphaScreen; AID 1224903; AlphaScreen His6-CBX7 / biotin-H3K27me3 peptide binding; stronger effect = lower value; 66,000 compounds, 1.1% hits; normalised signal (fraction of DMSO) (test concentration not listed); in the data active = normalised signal below about 0.5
Target sequence (O95931 whole entry, looked up): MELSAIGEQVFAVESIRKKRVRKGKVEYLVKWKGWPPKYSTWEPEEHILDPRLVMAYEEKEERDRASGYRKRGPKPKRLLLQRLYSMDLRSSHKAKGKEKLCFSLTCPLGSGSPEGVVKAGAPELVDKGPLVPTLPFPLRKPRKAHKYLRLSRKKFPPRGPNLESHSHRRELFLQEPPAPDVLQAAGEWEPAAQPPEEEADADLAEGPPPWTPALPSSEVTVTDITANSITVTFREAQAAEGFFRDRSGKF
The depositor's hits bear a star.

SMILES	CBX7 inh
O=C(O)c1c[nH]c2ccc(S(=O)(=O)N3CCCCC3c3cccnc3)cc2c1=O (centres undefined)	0.4*
Cc1ccc2c(c1)N(CCCC(=O)NCc1ccccn1)C(=O)CO2	1.3
CCCC(=O)NC(c1ccc(OC)c(OC)c1)c1cc(Cl)c2cccnc2c1O (centres undefined)	0.41*
CCOC(=O)N1CCC(NC(=O)c2cc3sccc3n2Cc2ccc(F)cc2)CC1	0.97
Cc1sc2ncn(CC(=O)Nc3cccc(Cl)c3)c(=O)c2c1S(=O)(=O)N1CCC(C)CC1	1.1
CCOc1ccccc1Nc1nc(-c2c(C)nc3sccn23)cs1	1
COc1ccc(Nc2nc(-c3ccc(Br)cc3)cs2)cc1	0.9
Cc1ccc(-c2cc(C(F)(F)F)n3nc(C(=O)N4CCCCC4)c(Cl)c3n2)cc1	0.98
Cc1cccnc1NC(c1ccccc1)c1ccc2cccnc2c1O (centres undefined)	0.032*
O=C(NCc1ccc2c(c1)OCO2)c1cc(=O)n(Cc2ccc(Cl)cc2)c2ccccc12	0.91
COc1ccc(-c2noc(N(C)CC(=O)Nc3ccc(OC)cc3OC)n2)cc1	0.97
Cc1nc(N2CCCCC2)c2c(C)c(C(=O)N3CCCCC3C)sc2n1 (centres undefined)	1
CCOC(=O)Cn1c(=O)c(-c2ccccc2NCc2ccccc2)nc2ccccc21	0.98
O=C(O)c1ccccc1C(=O)NCCc1c(C(=O)O)[nH]c2ccc(Br)cc12	1
Cc1ccc(Nc2nc(-c3ccc(C)c(C)c3)cs2)cc1	0.45*
O=S(=O)(c1ccccc1)c1nc(-c2ccccc2F)oc1N1CCCCC1	0.49*
COC(=O)c1c(NC(=O)c2ccc(C)cc2)sc(C)c1C	1.5
N#Cc1nc(COc2ccc(Br)cc2)oc1N1CCN(Cc2ccccc2)CC1	0.65
CCOc1ccc(C(=O)c2cn(Cc3cccc(F)c3)c3ccc(F)cc3c2=O)cc1	0.82
COC(=O)c1c[nH]n2c(NCCc3ccccc3)c(-c3ccc(C)cc3)nc12	0.84
Brc1ccc2nc(-c3ccccn3)c(Nc3ccccc3)n2c1	0.96
COc1cccc(NC(=O)CCc2c(C)nc3nc(C)nn3c2C)c1	1.3
COc1ccc(NC(=O)c2sc3nc(-c4ccc(F)cc4)cn3c2C)cc1	0.96
NC(=O)c1c(N)ncc2c1CCC2	0.97
Cc1nc2cc(NCc3ccc(C(C)C)cc3)ccc2n1C	0.7
SMILES	CBX7 inh
COc1ccc(C(=O)N2CC(=O)Nc3ccc(C)cc3C2c2ccc(F)cc2)cc1 (centres undefined)	0.74
Cc1ccc2cc(CCNC(=O)c3ccccc3Br)c(=O)[nH]c2c1C	1
CC(Oc1ccccc1)C(=O)Nc1c2c(nn1-c1ccc(Cl)cc1)CSC2 (centres undefined)	1
CCN(CC)S(=O)(=O)c1ccc2c(c1)N(CC(=O)NCc1ccc(F)cc1)C(=O)CO2	0.99
Fc1ccccc1-c1nc(-c2ccccc2)c(-c2ccc(Sc3ccccc3)cc2)[nH]1	0.69
COC(=O)c1c[nH]n2c(NC3CCC(C)CC3)c(-c3cccc(C)c3)nc12 (centres undefined)	0.24*
Cc1ccc2c(c1)Oc1cc([N+](=O)[O-])cc(Oc3ccccc3C)c1C(=O)N2	0.049*
Cc1ccc(-c2csc(NC(=O)c3cccc(Oc4ccccc4)c3)n2)cc1	1.1
COc1ccc(-c2csc(N3CCN(c4ccccc4F)CC3)n2)cc1	1.2
CCc1cc(-c2[nH]ncc2-c2ccc3c(c2)OCCO3)c(O)cc1O	0.69
COc1cc(C(=O)Nc2nc(-c3ccccn3)cs2)cc(OC)c1OC	0*
CC(C)c1ccc(NC(=O)C(c2ccccc2)N(C)C)cc1 (centres undefined)	0.97
Cc1ccc(-n2ncc3c(NCc4ccccn4)ncnc32)c(C)c1	0.12*
CC(C)NCC(=O)Nc1c2c(nc3c1CCC3)CCCC2	0.52
Cc1ccc(CNC(=O)c2ccc(CNc3c(N4CCC(C)CC4)c(=O)c3=O)cc2)cc1	1
COc1ccc(C)cc1S(=O)(=O)NCCc1c(C)[nH]c2ccc(Br)cc12	1.1
CCCSCCCNC(=O)c1csc2c1CCC(C)C2 (centres undefined)	1
Oc1cccc(Nc2nc(-c3ccccn3)cs2)c1	0.19*
COc1cccc2c(S(=O)(=O)Nc3ccc(C(=O)O)cc3)ccnc12	0.12*
CCOC(=O)c1cnc2ccc(OC)cc2c1Nc1cccc(O)c1	1
CCN1CCN(C(=O)C(C)N2C(=O)COc3ccc(C)cc32)CC1 (centres undefined)	1
CC(=O)Nc1ccc(N2C(=O)CC(NCCN3CCOCC3)C2=O)cc1 (centres undefined)	0.94
COC(=O)c1sccc1NC(=O)c1cc2sccc2n1Cc1ccc(Cl)cc1	1.1
O=C(CN1CCN(Cc2cccc(Cl)c2)C1=O)NCCc1ccccc1	0.95
CCCCn1c(COc2ccc(C)cc2)nc2ccccc21	1.1
SMILES	CBX7 inh
Cc1ccccc1OCCn1c(=N)n(CC(N)=O)c2ccccc21	1.1
COc1cc(OC)c(NC2c3ccccc3C(=O)N2c2ccc(C)cn2)cc1Cl (centres undefined)	0.41*
COc1ccc(Nc2nc(-c3ccc(Cl)c(Cl)c3)cs2)cc1	0.78
CN(C)CCCN1C(=O)CCn2c(-c3ccccc3)c(-c3ccccc3)c3cccc1c32	0.49*
CC1(C)CC(=O)c2c(nn(-c3ccccc3Cl)c2-c2ccccc2)C1	0.94
Cc1cccc(-c2nc(CSCC(=O)N3CCOCC3)c(C)o2)c1	1
O=C1CSC(=NC(=O)C2CCN(C(=O)c3cnn(-c4ccccc4)c3-n3cccc3)CC2)N1	0.84
Cc1ccc(-n2cc(-c3ccc4c(c3)OCO4)nc2SCC(=O)Nc2ccc3c(c2)OCO3)cc1	0.85
CCOc1ccc(CNC(=O)CCCc2cn(C)c3ccccc23)cc1OC	0.87
NC(=O)c1oc2ccccc2c1NC(=O)c1ccc(S(=O)(=O)N2CCCCCC2)cc1	0.94
CCOc1ccc2nc(N3CCCC(C(=O)N4CCN(c5ccc(OC)cc5)CC4)C3)sc2c1 (centres undefined)	0.61
COc1ccccc1N1CCN(Cc2nc(-c3ccccc3)no2)CC1	1
Cc1c(C)n(CC(O)CN2CCCCCC2)c2ccccc12 (centres undefined)	1
Cc1cc(C)n(-c2nc3ccccc3nc2Nc2ccc(N(C)C)cc2)n1	0.22*
COc1ccc(CCNc2ncc3c(n2)CC(c2cccs2)CC3=O)cc1 (centres undefined)	1
CC(C)(C)OC(=O)N1CCC(c2c(C(=O)Nc3cc(F)ccc3F)cnn2-c2ccccc2)CC1	0.98
Cc1nccc2[nH]c(=O)c(C(=O)NCCc3ccccc3)cc12	0.9
COc1cccc(CNc2ccc3c(c2)nc(C)n3C)c1	1
Cc1n[nH]c(C)c1CCCCOc1ccc(C(C)(C)C)cc1	0.82
Cc1ccc2[nH]c(C)c(CCNS(=O)(=O)c3ccc(F)cc3)c2c1	0.45*
Cc1[nH]nc(-c2ccc(O)c(C)c2O)c1Oc1ccccc1	0.64
CCOC(=O)c1cnc2ccc(Br)cc2c1NCCc1ccc(OC)c(OC)c1	1.1
COc1ccc(N2Cc3cccc(C(=O)Nc4ccccc4OC)c3C2=O)cc1	0.96
Brc1cccc(-c2nc3ccccn3c2Nc2ccc3c(c2)OCCO3)c1	0.44*
CCOC(=O)c1cc(-c2ccccc2)n(CCC(=O)Nc2ccc(OCC)cc2)c1C	0.97
